# Assay outcomes (PubChem BioAssay)
# SARS PLP yeast = blocks SARS-CoV papain-like protease in a yeast assay; AID 485353; 330,000 tested, 0.19% active; Potency, µM (titrated, usually from 32.9 µM), for the others: at the top dose activity, positive = growth rescue, usual class: activators; S. cerevisiae expressing SARS-CoV PLpro, growth rescue; calls by dose curve; note: 0% is about no effect; nearly all actives have a fitted effect of over 55% in size
# Pf growth 96h = inhibits malaria parasite growth, 96 h; P. falciparum luciferase reporter growth, 96 h; Potency, µM (series often up to 28.7 µM), for inactives: at the highest dose activity change, negative = inhibition, most hits filed as inhibitors; 320,000 tested, 6.9% active; note: % is set by controls: 0 for no effect and ±100 for the full control effect
#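 Delayed-death screen, second-generation endpoint: infected erythrocytes, 2% hematocrit, 0.05% parasitemia final; 96 hours at 37 C, 5% CO2; luciferase detection reagent; luminescence decrease equals reduced growth.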
# Pf growth 48h = inhibits P. falciparum growth in the first generation, 48 h. P. falciparum luciferase growth in erythrocytes, 48 h. Potency, µM (series often up to 28.7 µM), for the others: top-dose activity change, negative = inhibition, usual class: inhibitors. 310,000 tested, 5.9% active; note: % is set by controls: 0 for no effect and ±100 for the full control effect
#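 A one-generation exposure of luciferase-tagged malaria parasites in RPMI 1640/Albumax erythrocyte culture, 37 C and 5% CO2. Inhibition is inferred from decreased luminescence after adding detection reagent.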
# AMA1-RON2 inh = disrupts binding of P. falciparum AMA1 to RON2. Potency, µM (doses to about 58.2 µM), without a hit: top-dose activity change, negative = inhibition, hits mostly inhibitors. AlphaScreen AMA1-biotinylated RON2 peptide binding. 360,000 tested, 0.2% active. AID 720542;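 note: 0% = vehicle wells and -100% = peptide control; nearly all actives have a fitted effect of over 45% in size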
#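 AMA1 (3D7) with his tag at 25 nM final met compounds first, then biotinylated RON2 peptide at 25 nM; detection used donor plus acceptor beads, 10 µg/mL apiece, read by AlphaScreen after 30 min at room temperature.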
# * = called active by the depositor; ? = inconclusive; / = no result given; [ ] = another dose, or the depositor's remark. Shown are actives, neighbours in structure and some others; about 9.4% of the full set was active somewhere. Unless noted, calls come from the whole dose curve; as a rule, active = well fitted curve in the direction sought with a large enough effect; inconclusive = small, poorly fitted or top-dose-only effect, or another doubt; inactive = no such curve, though single readings can be large; an effect the other way counts as inactive or inconclusive. Potency is the fitted concentration of half-maximal effect.
SMILES,SARS PLP yeast,Pf growth 96h,Pf growth 48h,AMA1-RON2 inh
Cc1ccc(C(=O)COC(=O)C2C3C=CC(C3)C2C(=O)OCC(=O)c2ccc(C)c(C)c2)cc1C (stereo unspecified),2.8%,1.17µM*,?,-12.3%
O=C(O)c1ccc(Cl)c(S(=O)(=O)NCc2ccco2)c1,9.4%,1.2%,6.6%,-7.0%
Cc1ccc(NC(=O)CSc2nc(N)cc(=O)[nH]2)cc1S(=O)(=O)N1CCCCCC1,-4.4%,/,/,22.0%
CC(C)c1ccc(NC(=O)C(c2ccccc2)N(C)C(=O)CCc2c[nH]c3ccccc23)cc1 (stereo unspecified),/,/,/,-22.2%
CCC(C(=O)NC(C)CCc1ccco1)n1nc(C)n2c(cc3occc32)c1=O (stereo unspecified),4.8%,-0.2%,?,-5.7%
CCC1=C2CC[C@H]3C(=O)N(CC)C(=O)[C@H]3[C@H]2[C@@]2(Cc3ccccc3)C(=O)N(Cc3ccccc3)C(=O)N2C1=O,0.7%,?,?,-0.3%
Cc1nn(C(C)(C)C)c(OC(=O)c2ccc3c(c2)OCO3)c1S(=O)(=O)c1ccccc1,-27.8%,/,2.2%,-0.4%
COc1cc(C2c3cc4c(cc3C(O)C3COCC23)OCO4)cc(OC)c1OC (stereo unspecified),/,/,/,3.3%
Cc1cc(C(C)(C)C)oc1C(=O)N(CC(=O)NC1CCCC1)Cc1ccccc1Cl,-15.7%,9.28µM*,?,-6.1%
Cc1ccccc1CC1(CO)CCCN(Cc2cn[nH]c2-c2ccccc2)C1 (stereo unspecified),1.2%,-8.8%,?,4.9%
O=C(CCN1C(=O)/C(=C/c2ccccc2Cl)SC1=S)N1CCOCC1,3.6%,?,13.1µM*,-1.5%
Cc1ccc(-c2cc(C(=O)Nc3ccc(S(=O)(=O)Nc4cc(C)on4)cc3)c3ccccc3n2)c(C)c1,6.7%,7.38µM*,?,-7.0%
C=CCn1c(COc2cccc(C)c2)nnc1SCC(=O)NC(=O)NCc1ccco1,-4.0%,-3.0%,-19.8%,3.3%
CCCCCn1c(=N)c(S(=O)(=O)c2ccc(Br)cc2)cc2c(=O)n3cccc(C)c3nc21,1.6%,?,?,-3.3%
COC(=O)C(NC(=O)CCc1c(C)nc2ncnn2c1C)C(C)C (stereo unspecified),-5.0%,13.1µM*,64.6%,0.2%
COc1cc(C(=O)NC2CC3CCCC(C2)N3CC(=O)Nc2ccccc2)cc(OC)c1OC (stereo unspecified),9.8%,-1.6%,?,-2.2%
COCCNC(=O)Cn1cc(/C=C(\C#N)C(=O)NC2CCCC2)c2ccccc21,-0.1%,10.4µM*,4.4%,?
CCC1=C(OC(=O)N(CC)CC)N2C(=O)OC(=NCC3CC3)[C@]2(Cc2ccccc2)[C@H]2C1=CC[C@H]1C(=O)N(CC)C(=O)[C@H]12,2.4%,13.1µM*,7.38µM*,18.1%
CCN(C(=O)CSc1nc2ccccc2c(=O)n1Cc1ccc(C)cc1)C1CCS(=O)(=O)C1 (stereo unspecified),29.6%,?,-2.3%,4.4%
COc1ccc(-c2nc(S(=O)(=O)c3ccccc3)c(N3CCCC3)o2)cc1,/,/,/,-7.7%
Cc1cc(NC(=O)CSc2nnc(-c3ccccc3)n2Cc2ccco2)no1,5.0%,?,?,2.1%
CC(C)N(CCO)Cc1nc(C(c2ccccc2)c2ccccc2)no1,-1.1%,9.28µM*,?,-22.0%
Cc1onc(-c2c(F)cccc2Cl)c1C(=O)OCC(=O)NCc1ccco1,-3.2%,/,?,-14.3%
CN(C)S(=O)(=O)c1ccc(NC(=O)N2CCN(c3ccccc3Cl)CC2)cc1,0.4%,?,13.1µM*,-9.0%
O=C(CC(c1ccccc1)c1ccccc1)Nc1ccncc1,-0.7%,10.4µM*,?,-14.1%
SMILES,SARS PLP yeast,Pf growth 96h,Pf growth 48h,AMA1-RON2 inh
CCOC(=O)Cn1c(C)[n+](CC(=O)c2ccccc2)c2ccccc21,-0.4%,5.22µM*,?,-10.2%
CCOc1cccc(OCCCCn2ccnc2)c1,3.9%,-9.1%,11.7µM*,-10.9%
CCCN(CC(=O)Nc1ccccc1C)C(=O)C1CCN(c2ncnc3sc(C)c(C)c23)CC1,-6.0%,7.38µM*,?,85.1%
O=C(NNC(=O)c1ccccc1Br)c1ccc(Cl)cc1,4.2%,164.4%,47.8%,57.6%
Clc1cccc(NC2=NCCS2)c1,/,/,/,-8.7%
COC(=O)C1=C(c2ccc(C(C)=O)cc2)C[C@@H]2CC[C@H]1N2C(=O)N1CCC(O)(c2ccc(Cl)cc2)CC1,-10.5%,?,10.4µM*,-3.2%
CC1CCCN(CC(O)COC(c2ccccc2)c2ccccc2)C1 (stereo unspecified),-0.2%,?,?,-10.4%
CCCCNC(=O)c1nn2cc(Br)cnc2c1Br,-4.5%,?,29.7%,-0.2%
Cc1noc(C)c1COC(=O)CCCc1nc2ccccc2s1,-3.7%,5.22µM*,-18.3%,-13.4%
CC(C)(C)C1=CC(=Nc2ccccc2N)C=C(C(C)(C)C)C1=O,2.2%,2.7%,-0.3%,11.2µM*
Cc1ccc(OCCn2cc(/C=C(\C#N)C(=O)NCC3CCCO3)c3ccccc32)cc1C (stereo unspecified),11.9%,?,?,-7.5%
N#Cc1cc(-c2ccccc2)cn(Cc2c(Cl)cccc2Cl)c1=O,1.5%,1.65µM*,?,-5.4%
O=C(C1=C[C@H](c2ccc(C(F)(F)F)cc2)C[C@H](OCCCCO)O1)N1CCN(Cc2ccccc2)CC1,-0.6%,?,?,-9.1%
NC(=O)C1CCN(C(=O)CCc2nc3ccccc3c(=O)[nH]2)CC1,-3.6%,15.0%,-2.1%,8.1%
COc1cc(/C=N/Nc2ccc(F)cc2F)cc(OC)c1OC,-3.8%,-100.4%,-10.6%,-0.4%[2.32 µM]
CN1C(=O)CSc2ccc(NC(=O)N3CCC(N4CCCCC4)CC3)cc21,6.2%,11.7µM*,/,-5.2%
O=C(Nc1cccnc1)c1cc(-c2cccc(Br)c2)nc2ccccc12,-10.8%,1.0%,3.7µM*,-2.5%
CCOc1cccc(CNn2cnnc2)c1OCc1ccccc1,-6.7%,0.0%,-11.0%,5.3%
CCC(C)C(=O)N1c2ccccc2C(=C2SC(C(=O)OC)=C(C(=O)OC)S2)C(=S)C1(C)C (stereo unspecified),3.6%,?,9.28µM*,-5.7%
O=C(NCc1ccc(C(F)(F)F)cc1)c1ccc(-c2cccnc2)c2ccoc12,/,/,/,48.8%
CCc1ccc(NC(=O)Cn2nc(C(F)(F)F)c3c2CCC3)cc1,-3.3%,68.1%,38.9%,-3.7%
Cc1[nH]c2ccccc2c1/C=N\NC(=O)c1ccco1,2.7%,-14.4%,7.7%,3.6%
CCOC(=O)[C@H]1[C@H]2COc3ccc(Cl)cc3[C@@H]2N2C(=O)c3ccc(Cl)cc3NC(=O)[C@@]12C,-1.6%,13.1µM*,10.4µM*,-3.7%
Cc1c(-c2cccc(Cl)c2)nc2ccccc2c1C(=O)OC/C(O)=C(\C#N)c1nc2ccccc2[nH]1,1.2%,10.4µM*,-29.6%,70.7%
COc1ccc(/C=C/C(=O)N2CCC(C(N)=O)CC2)cc1S(=O)(=O)N1CCOCC1,2.3%,2.5%,-3.8%,10.4%
SMILES,SARS PLP yeast,Pf growth 96h,Pf growth 48h,AMA1-RON2 inh
COC(=O)C1=C(c2cccc(OCc3ccccc3)c2)C[C@@H]2CC[C@H]1N2C(=O)NCc1cccc(OC)c1,-2.6%,4.15µM*,10.4µM*,-11.7%
COc1ccc(CCn2c(C)cc(C(=O)CN3C(=O)C(=O)N(C4CCCC4)C3=O)c2C)cc1OC,3.5%,?,9.28µM*,-16.0%
C=CCN(C(=O)Cn1nnc2ccccc21)C(C(=O)NCCOC)c1ccc(OC)cc1OC (stereo unspecified),-2.7%,/,?,-7.0%
COc1cccc(C(=O)OCCN(C)C(C)(C)C)c1,8.7%,8.28µM*,/,/
Cc1ccccc1N(CC(=O)NC1CCCC1)C(=O)c1oc(C(C)(C)C)cc1C,1.6%,?,11.7µM*,-13.9%
COc1ccc(N2CCN(CCCn3c(=S)[nH]c4ccccc4c3=O)CC2)cc1,0.7%,?,?,0.0%
CCOC(=O)Cn1c(S(=O)(=O)Cc2ccccc2)nc2ccccc21,-2.8%,?,-10.8%,0.0%
